TNF death inh: TNF-alpha cell death inhibition in Jurkat FADD-/- cells; actives 0.068% (n = 220,000); activation (protection from cell death), % at 10 µM; Jurkat FADD-/- TNF necroptosis rescue, ATP luminescence, 24 h; 0 = TNF only, 100 = no-TNF cells; AID 463075;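 active = activation, meaning protection from cell death, of at least 50% relative to plate controls; inactive = activation below 50%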;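 also: necroptosis triggered by 40 ng/mL TNF-alpha added together with compound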
Mcl1-Bid inh: Mcl-1/Bid interaction inhibition | AID 1021 | actives 0.97% (n = 220,000) | inhibition, % at 21.7 µM | TR-FRET Mcl-1/Bid-Dy647 peptide binding, 1536-well | Q07820;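 active = compounds that cut the binding signal by more than half at the single screening dose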;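 also: His-tagged Mcl-1 with europium anti-His antibody binding Bid BH3 peptide; 0% = Mcl-1 plus peptide wells and 100% = peptide-only wells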
Target sequence (Q07820 whole entry, looked up): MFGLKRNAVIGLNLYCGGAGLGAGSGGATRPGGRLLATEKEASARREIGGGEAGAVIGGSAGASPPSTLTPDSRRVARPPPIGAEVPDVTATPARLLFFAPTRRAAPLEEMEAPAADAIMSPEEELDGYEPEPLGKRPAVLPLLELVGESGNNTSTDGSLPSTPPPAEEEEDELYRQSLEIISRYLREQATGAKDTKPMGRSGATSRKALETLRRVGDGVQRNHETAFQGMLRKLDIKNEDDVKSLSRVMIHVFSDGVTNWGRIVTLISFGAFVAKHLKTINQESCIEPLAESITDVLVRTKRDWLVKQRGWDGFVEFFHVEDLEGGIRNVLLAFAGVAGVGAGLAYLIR
L929 necroptosis: blocks zVAD induced death of L929 cells; L929 zVAD necroptosis rescue, ATP luminescence, 24 h; with zVAD 60 µM; viability rescue, % at 10 µM; actives 0.38% (n = 220,000); AID 1377;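 active = activation, scaled between plate controls, above about 75%, limit read from the data; inactive = activation under that limit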;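 also: 0% = zVAD with DMSO and 100% = DMSO alone without zVAD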
Mcl-1 Bim block: disrupts Bim peptide binding to human Mcl-1. Q07820. Bead-based flow cytometry, Bim peptide-Mcl-1 binding. inhibition, % at 10 µM. actives 0.1% (n = 190,000); in the data active = inhibition above about 40%;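 also: 0% = no compound tracer wells and 100% = peptide blocker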
MCL1 BIM primary: MCL1-BIM-BH3 interaction inhibition (human). Q07820. GST-MCL1 / FITC-Bim-BH3 fluorescence polarization. inhibition, % at 10.9 µM. actives 0.68% (n = 320,000);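 active = inhibition above the mean inhibition of all tested compounds plus 3 SD, set per campaign, cut at about 40% in these data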;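 also: 0% = DMSO wells and 100% = unlabeled Bim-BH3 peptide control; higher means more loss of mP so more displacement of Bim peptide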
Mcl1 Noxa PPI: disrupts binding of human Mcl-1 to Noxa peptide; Q07820; TR-FRET Mcl-1/Noxa peptide binding, 2 h; inhibition, % at 21.7 µM; actives 1.5% (n = 220,000); AID 1022;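 active = compounds that cut the protein-peptide binding signal by more than 50% relative to plate controls in a single-dose test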;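 also: His-tagged Mcl-1 with rhodamine Noxa BH3 peptide and terbium anti-His antibody; 0% = Mcl-1 plus Noxa peptide wells and 100% = peptide-only wells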
Bcl-xL conf: counter-screen for MCL1 inhibitors: confirmation of human Bcl-xL inhibitors; AID 2166; GST-Bcl-xL / FITC-Bim BH3 peptide FP binding; actives 54% (n = 1,700); shares compounds with MCL1 BIM primary; inhibition, % at 10.9 µM;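 active = inhibition above a cutoff equal to the mean inhibition of all tested compounds plus 3 SD, cut at about 30% in these data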;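 also: 0% = DMSO wells and 100% = unlabeled Bim BH3 control peptide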
Target sequence (Q07817 whole entry, looked up): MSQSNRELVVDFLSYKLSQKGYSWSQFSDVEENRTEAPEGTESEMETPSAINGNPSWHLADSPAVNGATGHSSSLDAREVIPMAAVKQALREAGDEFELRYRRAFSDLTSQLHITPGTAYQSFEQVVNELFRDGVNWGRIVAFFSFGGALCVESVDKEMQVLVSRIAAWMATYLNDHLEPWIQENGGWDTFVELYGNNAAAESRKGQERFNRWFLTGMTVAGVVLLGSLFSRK
MCL1 BIM confirm: MCL1-BIM-BH3 interaction inhibition, confirmation; GST-MCL1 / FITC-Bim-BH3 fluorescence polarization; inhibition, % at 10.9 µM; actives 61% (n = 1,700); shares compounds with MCL1 BIM primary;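 active = inhibition above the average of all tested compounds plus 3 SD, cut at about 40% in these data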;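 also: 0% = DMSO wells and 100% = unlabeled Bim-BH3 control peptide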
* hit, by the source's call; · = not tested or not shown; + = active, no number. Compounds with a hit are over-represented: about 2.4% of the library has one in this group of screens.

SMILES	TNF death inh	Mcl1-Bid inh	L929 necroptosis	Mcl-1 Bim block	MCL1 BIM primary	Mcl1 Noxa PPI	Bcl-xL conf	MCL1 BIM confirm
N#Cc1ccccc1CN1C(=O)NC2(CCCCCC2)C1=O	·	·	·	·	-3.8	·	·	·
Cc1cc2nc3c(=O)[nH]c(=S)[nH]c3nc2cc1NC(=O)C(F)(F)F	·	·	·	·	+	·	184.8*	196.7*
Cc1ccc(C(=O)N/N=C/c2ccc(-c3ccc(Br)cc3[N+](=O)[O-])o2)o1	·	·	·	·	62.4*	·	12.3	-11.2
O=C(CSc1nc2ccccc2n1Cc1ccccc1)N/N=C/c1ccco1	-5.8	23.3	0.0	0.0	-5.0	9.8	·	·
COc1ccccc1NS(=O)(=O)c1ccc(C(=O)N2CC(C)OC(C)C2)cc1 (stereo not given)	·	·	·	·	-0.1	·	·	·
N#C/C(=C\c1ccc(O)c(O)c1)C(=O)NCCc1ccccc1	·	·	·	·	41.6*	·	31.4*	45.1*
Cc1cc(NC(=O)CCC(=O)N(c2ccccc2)C(C(=O)NC2CCCC2)c2ccccc2C)no1 (stereo not given)	·	·	·	·	-9.1	·	·	·
CC(=O)NNC(=O)CCn1c2c(c3ccccc31)CCCC2	6.7	-49.4	0.5	·	9.1	-8.1	·	·
O=C(O)C1Nc2ccc(Br)cc2C2C=CCC12 (stereo not given)	·	·	·	·	100.5*	·	66.8*	107.0*
CC(C)NC(=O)c1ccc(CNC(=O)OCC(F)(F)F)cc1	-1.1	-14.1	0.1	-2.0	4.2	-5.1	·	·
CC(=O)Nc1ccc(NC(=O)CCNC(=O)c2ccccc2Cl)cc1	·	·	·	·	-14.4	·	·	·
CCN(Cc1ccncc1)C(=O)C1CCC(=O)N(Cc2ccc(Cl)cc2)C1 (stereo not given)	·	·	·	·	8.0	·	·	·
COc1ccc(C2C=C(c3ccccc3)Nc3nc(NC(C)=O)nn32)cc1 (stereo not given)	-1.5	-19.1	-0.2	-4.0	60.0*	32.4	59.5*	79.7*
COc1ccc(C(CC(=O)N2CCCC2)c2c(OC)cc(OC)c3c(-c4ccccc4)cc(=O)oc23)cc1 (stereo not given)	0.9	-111.0	0.4	·	42.6*	86.5*	8.3	34.0
Cc1cc(/C=C(\C#N)c2nc3ccccc3[nH]2)c(C)n1C	1.1	-79.5	4.8	-3.0	122.2*	36.6	127.2*	149.4*
Nc1ccc2c3c(cccc13)C(=O)N(c1ccccc1)C2=O	0.3	-21.0	0.5	-3.0	·	-212.7	·	·
COc1ccc2oc(C(=O)N3CCN(S(=O)(=O)c4cccc([N+](=O)[O-])c4)CC3)c(C)c2c1	·	·	·	·	46.5*	·	5.7	8.5
N=C1C(c2nc(-c3ccc(Cl)cc3)cs2)=C(O)CN1CCCN1CCOCC1	1.4	-9.2	3.6	-2.0	-0.8	28.2	·	·
CC1CCN(Cc2c(O)ccc3c2O/C(=C\c2ccco2)C3=O)CC1	2.9	-11.7	·	2.0	149.1*	56.0*	118.6*	139.8*
NC(=O)C1CCN(c2nc3c(S(=O)(=O)c4ccccc4)nnn3c3ccccc23)CC1	·	·	·	·	0.2	·	·	·
CN1C(=O)N(C)c2ccc(C=O)c3cccc1c23	-3.8	16.2	30.7	2.0	73.1*	21.9	65.2*	94.3*
Cc1ccc(N(C(=O)c2csnn2)C(C(=O)NC2CCCCC2)c2cccnc2)cc1C (stereo not given)	·	·	·	·	4.5	·	·	·
Cc1nc([N+](=O)[O-])cn1CC(=O)c1ccc(OC(F)(F)F)cc1	·	·	·	·	8.9	·	·	·
O=S(=O)(c1ccc2nc(Nc3ccccc3)ccc2c1)N1CCCCC1	·	·	·	·	6.3	·	·	·
O=S(=O)(CC(CN1CCOCC1)N1CCOCC1)c1ccccc1 (stereo not given)	0.8	-7.8	0.4	0.0	-3.3	4.0	·	·
SMILES	TNF death inh	Mcl1-Bid inh	L929 necroptosis	Mcl-1 Bim block	MCL1 BIM primary	Mcl1 Noxa PPI	Bcl-xL conf	MCL1 BIM confirm
Oc1c(C=Nc2ccc(Cl)cn2)sc2ccccc12	-8.9	11.6	1.6	·	-40.6	27.7	·	·
CCc1ccc[n+](-c2[nH]c(=O)sc2/C=N/NC([S-])=Nc2ccccc2)c1	0.7	-23.6	0.1	-7.0	144.1*	47.3	154.4*	185.3*
CCOCCc1nnc(NC(=O)CCC2CCCCC2)s1	·	·	·	·	-1.1	·	·	·
Cc1cc[n+](-c2[nH]c(=O)sc2/C=N/NC([S-])=Nc2ccccc2)cc1	1.0	-63.9	1.4	-6.0	163.8*	10.0	128.2*	128.4*
CCSC1=N/C(=C\c2ccc(OC)cc2)C(=O)N1	1.7	-29.2	2.6	-4.0	8.6	5.1	·	·
O=C(CSc1nc2ccc(Cl)cc2[nH]1)Nc1ccc2[nH]c(=O)[nH]c2c1	·	·	·	·	-14.6	·	·	·
COc1ccc2c(c1)CCN1C2CCN2C(=O)CCC21 (stereo not given)	2.4	-10.1	0.2	·	56.1*	4.0	18.9	16.1
CC1=C(Cl)C2=NS(=O)(=O)CCN2C=C1Cl	0.1	-9.5	1.4	-1.0	-4.6	-9.3	·	·
O=C(c1ccccc1)[C@@H]1[C@@H]2C(=O)N(c3ccc(F)cc3)C(=O)[C@@H]2C2CCCN21 (stereo not given in full)	-2.4	-7.3	0.2	·	61.9*	-7.9	57.8*	62.0*
CCn1cc(C(=O)NN)c(=O)c2cc(F)c(N3CCOCC3)cc21	·	·	·	·	41.1*	·	15.2	29.2
O=c1[nH]c(-[n+]2ccccc2)c(/C=N/NC([S-])=Nc2ccccc2)s1	1.0	-12.7	0.2	·	183.4*	12.7	109.7*	126.7*
Cc1cc(C=C2C(=O)c3ccccc3C2=O)c(C)n1C	-0.5	-27.4	2.7	1.0	70.7*	31.8	33.6*	55.4*
COc1cc(O)c(C(C)=O)c(CC(=O)O)c1	0.9	-108.5	0.5	·	40.9*	15.4	20.2	34.5
COc1ccc(C(=O)N/N=C(\C)c2ccc3c(c2)C2C=CCC2C(c2ccccc2)N3)cc1 (stereo not given)	-5.3	-1.8	·	3.0	56.5*	45.8	5.5	-0.7
COc1ccc(C2CC(=O)C(C=NCCCO)=C(O)C2)cc1 (stereo not given)	·	·	·	·	80.0*	·	61.3*	84.7*
C=CCNS(=O)(=O)c1cccc2cc(C(=O)O)c(O)cc12	1.3	-7.4	1.6	1.0	97.3*	9.1	30.2	39.0
Cc1ccccc1C(=O)N=c1c(C#N)cc2c(=O)n3cccc(C)c3nc2n1Cc1ccco1	-0.7	-16.2	-0.2	-3.0	15.1	3.3	·	·
O=C(Nc1ccc(Nc2ccncc2)cc1)c1ccc(Nc2ccnc3ccc([N+](=O)[O-])cc23)cc1[N+](=O)[O-]	-7.2	89.8*	-0.1	·	42.8*	80.4*	13.0	27.5
